This is an account of results in PubChem BioAssay (NCATS).

Each structure is given as a SMILES string. Inconclusive results are not listed. Activity calls are given as the source filed them. Calls come from the whole dose curve; as a rule, active = well fitted curve in the direction sought with a large enough effect; inconclusive = small, poorly fitted or top-dose-only effect, or another doubt; inactive = no such curve, though single readings can be large; an effect the other way counts as inactive or inconclusive.

Test [1] in a line: Quantitative High-Throughput drug screen in 47 multiple myeloma cell lines against the NCATS MIPE library collection: Karpas417_ECACC cell viability assay (AID 1918961). The settings on record: Karpas417 myeloma viability, CellTiter-Glo ATP luminescence, 48 h; viability (% of DMSO): at 45.8 µM (top of the series). The essentials:
(§1)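 Inhibition of cell viability is measured here. Each line was plated at 500 cells per well, treated with MIPE 4.0 drugs, kept 48 hours at 37C, then assayed for ATP content by CellTiter-Glo luminescence.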

Test [2] is described as follows: Quantitative High-Throughput drug screen in 47 multiple myeloma cell lines against the NCATS MIPE library collection: JIM3_ECACC cell viability assay (AID 1918963; note: nearly all actives have a fitted effect of over 35% in size). An outline of the steps:
(§2)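 Approved and investigational drugs from MIPE 4.0 were added by pin tool to 500 cells per well. After 48 hours at 37C, ATP-based CellTiter-Glo luminescence indicated remaining viability.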

Test [3] in a line: Quantitative High-Throughput drug screen in 47 multiple myeloma cell lines against the NCATS MIPE library collection: INA6_PLB cell viability assay (AID 1918965; note: nearly all actives have a fitted effect of over 55% in size). The essentials:
as §1

A short description of test [4]: Quantitative High-Throughput drug screen in 47 multiple myeloma cell lines against the NCATS MIPE library collection: H1112_PLB cell viability assay (AID 1918967; note: nearly all actives have a fitted effect of over 30% in size). The essentials:
(§3)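 We plated 500 myeloma cells per well, pinned in MIPE 4.0 compounds, and incubated for 48 hours at 37C. ATP was then quantified with CellTiter-Glo, with DMSO and media-only wells defining 100% and 0%.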

Test [5] is described as follows: Quantitative High-Throughput drug screen in 47 multiple myeloma cell lines against the NCATS MIPE library collection: KMS27_JCRB cell viability assay (AID 1918970). Note: nearly all actives have a fitted effect of over 30% in size. The essentials: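 CellTiter-Glo luminescence after 48 h drug exposure at 37 °C; 500 cells/well, 1536-well format, pin-tool compound addition; DMSO = 100%, media-only = 0% viability.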
A short description of test [6]: Quantitative High-Throughput drug screen in 47 multiple myeloma cell lines against the NCATS MIPE library collection: KMS12PE_JCRB cell viability assay (AID 1918972). Note: nearly all actives have a fitted effect of over 30% in size. An outline of the steps:
as §1

Test [7] can be described thus: Quantitative High-Throughput drug screen in 47 multiple myeloma cell lines against the NCATS MIPE library collection: KMS26_JCRB cell viability assay (AID 1918975). Note: nearly all actives have a fitted effect of over 45% in size. The essentials:
as §3

Test [8] is described as follows: Quantitative High-Throughput drug screen in 47 multiple myeloma cell lines against the NCATS MIPE library collection: OCIMY1_PLB cell viability assay (AID 1918979). Note: nearly all actives have a fitted effect of over 35% in size. The essentials: (§4)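 ATP-based luminescence (CellTiter-Glo, 5 min RT incubation) quantified surviving cells following two days' treatment with MIPE 4.0 agents at 37 °C, 5% CO2.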
The nature of test [9]: Quantitative High-Throughput drug screen in 47 multiple myeloma cell lines against the NCATS MIPE library collection: KHM11_PLB cell viability assay (AID 1918962). Note: nearly all actives have a fitted effect of over 35% in size. An outline of the steps:
as §2

Test [10] can be described thus: Quantitative High-Throughput drug screen in 47 multiple myeloma cell lines against the NCATS MIPE library collection: Karpas25_ECACC cell viability assay (AID 1918968; note: nearly all actives have a fitted effect of over 35% in size). The essentials:
as §3

A short description of test [11]: Quantitative High-Throughput drug screen in 47 multiple myeloma cell lines against the NCATS MIPE library collection: NCIH929_DSMZ cell viability assay (AID 1918978). Note: nearly all actives have a fitted effect of over 35% in size. The essentials: as §4
Test [12] in a line: Quantitative High-Throughput drug screen in 47 multiple myeloma cell lines against the NCATS MIPE library collection: MM1R_ATCC cell viability assay (AID 1918981). Note: nearly all actives have a fitted effect of over 35% in size. An outline of the steps: as §4
The nature of test [13]: Quantitative High-Throughput drug screen in 47 multiple myeloma cell lines against the NCATS MIPE library collection: KMS12BM_JCRB cell viability assay (AID 1918971). Note: nearly all actives have a fitted effect of over 35% in size. The essentials:
as §3

A short description of test [14]: Quantitative High-Throughput drug screen in 47 multiple myeloma cell lines against the NCATS MIPE library collection: KMS21BM_JCRB cell viability assay (AID 1918974). As to conditions: ATP luminescence, 48 h; viability: at 45.8 µM (top of the series). The essentials: as §3
The nature of test [15]: Quantitative High-Throughput drug screen in 47 multiple myeloma cell lines against the NCATS MIPE library collection: MMM1_PLB cell viability assay (AID 1918976). Note: nearly all actives have a fitted effect of over 35% in size. An outline of the steps: as §4
Test [16] is described as follows: Quantitative High-Throughput drug screen in 47 multiple myeloma cell lines against the NCATS MIPE library collection: MOLP8_DSMZ cell viability assay (AID 1918977). Note: nearly all actives have a fitted effect of over 45% in size. The essentials:
as §4

A short description of test [17]: Quantitative High-Throughput drug screen in 47 multiple myeloma cell lines against the NCATS MIPE library collection: MM1S_ATCC cell viability assay (AID 1918980). Note: nearly all actives have a fitted effect of over 45% in size. The essentials: as §4
Test [18] in a line: Quantitative High-Throughput drug screen in 47 multiple myeloma cell lines against the NCATS MIPE library collection: JJN3_DSMZ cell viability assay (AID 1918966; note: nearly all actives have a fitted effect of over 50% in size). The essentials:
as §3

A short description of test [19]: Quantitative High-Throughput drug screen in 47 multiple myeloma cell lines against the NCATS MIPE library collection: KMS20_JCRB cell viability assay (AID 1918973). Note: nearly all actives have a fitted effect of over 45% in size. An outline of the steps:
as §3

Test [20] can be described thus: Quantitative High-Throughput drug screen in 47 multiple myeloma cell lines against the NCATS MIPE library collection: JIM1_ECACC cell viability assay (AID 1918964). The essentials: as §3
Potency is the fitted concentration of half-maximal effect.

Regarding `CCOC(=O)c1ccc(C#Cc2ccc3c(c2)C(C)(C)CCS3)nc1`, the viability (% of DMSO) in test [1] was 132% (active). Besides, the values for the Potency in [2], in test [4] and in test [6] were 18.7 µM (active), 20.9 µM (active) and 11.8 µM (active), respectively. The Potency result in [3], in test [5], in test [7] and in [8] was “inactive” each time.

In the case of `COC(c1ccccc1)(c1ccccc1)[C@H](Oc1nc(C)cc(C)n1)C(=O)O`, the Potency result in test [1], in test [9], in test [2], in test [4], in [10] and in test [5] was “inactive” each time. For the same molecule, the Potency entry in test [6], in [7], in test [11], in [8] and in [12] was “inactive” throughout.

As to `Cc1ccc(S(=O)(=O)N[C@@H](Cc2ccccc2)C(=O)CCl)cc1`, the Potency in [1] was 11.8 µM (active); in test [9], 16.6 µM (active); in test [2], 13.2 µM (active); in test [3], 5.9 µM (active); in [4], 16.6 µM (active); in [10], 9.35 µM (active). The Potency in test [5] is 13.2 µM (active); in [13], 18.7 µM (active); in [6] it was 16.6 µM (active); in test [14], 14.8 µM (active); in test [7] it was 18.7 µM (active); in test [15], 20.9 µM (active). The Potency in test [16] is 14.8 µM (active); in test [11] it was 10.5 µM (active); in [8], 23.5 µM (active); in [17], 11.8 µM (active); in test [12] it was 16.6 µM (active).

Regarding `CC(C)NCC(O)c1ccc(NS(C)(=O)=O)cc1` (configuration not stated), the Potency entry in test [1], in test [9], in test [2], in [4], in test [13] and in test [6] was “inactive” throughout. Besides, the Potency entry in test [11], in test [8] and in [12] was “inactive” in each case. The results for the Potency in test [15] and in test [17] were 2.09 µM (active) and 7.43 µM (active), respectively.

For `C[C@@H]1C[C@H]2[C@@H]3CCC4=CC(=O)C=C[C@]4(C)[C@@]3(Cl)[C@@H](O)C[C@]2(C)[C@@]1(OC(=O)c1ccco1)C(=O)CCl`, the Potency is 8.33 µM (active) in test [1]; 9.35 µM (active) in test [9]; 9.35 µM (active) in test [2]; 2.35 µM (active) in test [18]; 5.26 µM (active) in test [4]; 10.5 µM (active) in [5]. Also, the Potency in [13] is 18.7 µM (active); in [6], 4.69 µM (active); in test [7], 14.8 µM (active); in test [15] it was 18.7 µM (active); in test [11], 3.32 µM (active); in test [12] it was 16.6 µM (active).

As to `O=c1cc(O)c(Cl)c[nH]1`, the Potency in test [1] is 1.18 µM (active); in test [5], 1.66 µM (active); in [6] it was 6.62 µM (active); in test [14], 0.743 µM (active); in [17] it was 3.72 µM (active). Besides, the Potency result in test [9], in [2], in test [4], in test [10], in test [16] and in [11] was “inactive” throughout. Moreover, the Potency entry in [8] was “inactive”.

Consider `CNS(=O)(=O)CCc1ccc2[nH]cc(C3CCN(C)CC3)c2c1`, for which the Potency in test [1] was 16.6 µM (active); in [9], 1.18 µM (active); in [2] it was 2.35 µM (active); in test [10], 0.935 µM (active); in test [13] it was 2.64 µM (active); in test [19], 0.935 µM (active). Further, the Potency is 2.96 µM (active) in test [7], 0.332 µM (active) in test [11] and 0.469 µM (active) in test [17]. In addition, in [16], the Potency result is “inactive”.

Regarding `C[C@@H](CN1CC(=O)NC(=O)C1)N1CC(=O)NC(=O)C1`, the Potency in test [1] is 0.0526 µM (active); in test [3] it was 10.5 µM (active); in [4] it was 16.6 µM (active); in test [10], 9.35 µM (active); in [6], 1.66 µM (active); in test [11] it was 16.6 µM (active). In addition, the Potency in test [17] was 3.32 µM (active). For the same molecule, the Potency entry in test [2] and in test [7] was “inactive” in each case.

Take `CC(=O)CC(c1ccccc1)c1c(O)c2ccccc2oc1=O` (configuration not stated): the Potency result in test [9], in [2], in test [3], in test [4], in test [10] and in test [6] was “inactive” throughout. The Potency result in [19], in [7], in test [11], in test [8] and in test [12] was “inactive” in each case.

In the case of `CC(C)(C)C(=O)OCOP(=O)(COCCn1cnc2c(N)ncnc21)OCOC(=O)C(C)(C)C`, the Potency in test [9] was 0.935 µM (active); in test [2] it was 2.64 µM (active); in test [3], 0.743 µM (active); in test [4] it was 3.72 µM (active); in test [10] it was 1.66 µM (active); in [5], 0.469 µM (active). Further, the Potency is 0.935 µM (active) in [13]; 2.64 µM (active) in test [19]; 6.62 µM (active) in test [7]; 18.7 µM (active) in test [15]; 0.209 µM (active) in test [11]; 11.8 µM (active) in test [8]. In addition, the Potency in [17] is 2.09 µM (active); in [12] it was 0.332 µM (active).

Take `CC(C)(Sc1cc(C(C)(C)C)c(O)c(C(C)(C)C)c1)Sc1cc(C(C)(C)C)c(O)c(C(C)(C)C)c1`: the Potency entry in test [1], in test [18], in test [5], in [13], in [7] and in [16] was “inactive” throughout. Further, the Potency entry in [12] is “inactive”. The Potency was 4.69 µM (active) in [3] and 4.18 µM (active) in [17].

Take `CC1CC2C3CCC4=CC(=O)C=C[C@]4(C)[C@@]3(F)[C@@H](O)C[C@]2(C)[C@@]1(O)C(=O)CO` (some centres not stated): the Potency in [9] is 0.833 µM (active); in test [20], 0.0023 µM (active); in test [10] it was 0.209 µM (active); in test [15] it was 0.0264 µM (active); in test [16], 0.935 µM (active); in [11], 0.0526 µM (active). The Potency in [17] is 0.59 µM (active). For the same molecule, the Potency entry in test [2], in test [4], in test [6] and in [12] was “inactive” each time.

On to `CNC(=O)c1cc(Oc2ccc(NC(=O)Nc3ccc(Cl)c(C(F)(F)F)c3)cc2)ccn1`, for which the Potency in [9] was 11.8 µM (active); in test [2], 10.5 µM (active); in [18] it was 23.5 µM (active); in test [4] it was 9.35 µM (active); in test [10], 6.62 µM (active); in test [6] it was 3.72 µM (active). For the same molecule, the Potency was 16.6 µM (active) in [19]; 16.6 µM (active) in test [15]; 10.5 µM (active) in test [11]; 3.72 µM (active) in test [17]; 20.9 µM (active) in test [12].

`Cc1oc(=O)oc1CN1CCN(c2cc3c(cc2F)c(=O)c(C(=O)O)c2n3C(C)S2)CC1` (configuration not stated): the Potency entry in [9], in test [2], in test [4], in test [10], in [5] and in test [6] was “inactive” each time. Moreover, the Potency entry in [11], in test [8] and in [12] was “inactive” throughout. In addition, the Potency was 14.8 µM (active) in [18] and 13.2 µM (active) in test [13].
